From the OligoGym collection come the findings set out here.
Further: reference of the scale not given here.

One assay deals with C1orf106. Put plainly: pooled miR-30 sensor sort-seq; sequence = guide strand. Particulars: shRNA.
The sequence TTGAGCTCCTCGGACACGGCGG came in with a sensor-assay potency score (higher = more potent) of -0.833. On to TAGAACCAGAGCACAGAGCGTT, for which the sensor-assay potency score (higher = more potent) was -0.706. On the same count and under the same terms, then TTATTGAAGTATTTAGCACTAA, with -0.34; and TTGTAAGCCGCTCCGATCCTGC, with -0.983; and TATTGAAGTATTTAGCACTAAA, with -0.989. The same measure, in the same setting: then TAAAACATAATCATATCACAGG, with -0.615; and TAAGCCGCTCCGATCCTGCGGC, with -0.585; and TTCTCCTCCAGGCACAGCCGAC, with -1.78. On the same count and under the same terms, under TATATAAGGAGATAGAGGCTGT stands 0.0357.

Another assay has as its target C1orf109. The description is as above. Particulars: shRNA.
Consider TATCTTGTACAAGATCCTGGTG, for which the sensor-assay potency score (higher = more potent) was -0.3.

In turn, TTTCTCTTCAGGTACGACTTTC displayed a sensor-assay potency score (higher = more potent) of -0.727. Still for that read-out and setting: under TTCTTTAGAAACATCAGGGTTC stands 0.139. As to TGACAAAAGACACAAAACCAGG, the sensor-assay potency score (higher = more potent) was -1.47. As for TTGAAAAATATCTATACCCTTT, the sensor-assay potency score (higher = more potent) was -0.465. TAAATAGACACTGAAAAGGTAT: the sensor-assay potency score (higher = more potent) was -0.303. Same read-out and setting: then TTTAGGTCCACAATAGAGGAAA, with -1.1. Same read-out and setting: under ATCTTGTACAAGATCCTGGTGT stands -0.231; under TAGATGAAGGCAGCAGACCTTG, -1.04. Sequence TATGTATCGATGATAGCACGTT returned a sensor-assay potency score (higher = more potent) of 0.283. TTATTAATAATAGTTATCTGGT: the sensor-assay potency score (higher = more potent) is 0.0251. Same read-out and setting: under TTTTTAAAAAAAGACAACCTAA stands -0.867.

In the next assay the target is C1orf114. The assay is described as above. Particulars: shRNA.
TTCTCCATAATATATCTCCTTA gave a sensor-assay potency score (higher = more potent) of -0.58. TTAGCTTCTAGTCGGAGCTGTC yielded a sensor-assay potency score (higher = more potent) of -0.331.

TTTTCCATCTCTCTCTACCAGT: the sensor-assay potency score (higher = more potent) is -0.549.

As to TTCTTGTCCAAAATCATTGGAA, the sensor-assay potency score (higher = more potent) was -0.446. On the same count and under the same terms, then TTTGTAGTTCTTTCTGTCGAGG, with -0.841. The same measure, in the same setting: under TTCTAGTGGAGGAACTTCCAAA stands -0.899. Turning to TTCTTTCATCTGCTCTTCGTGC, the sensor-assay potency score (higher = more potent) was -0.834. On the same count and under the same terms, under TTCTTGATTCTGTAGAAGCTTG stands -0.732. On to TACTATGTCATTCTCTCTCTTT, for which the sensor-assay potency score (higher = more potent) is -0.145. Same read-out and setting: under TAGTAGTGTCTTCTAGTGGAGG stands -0.965.

In turn, TTGGTTAATATTCTCTTCCTTC gave a sensor-assay potency score (higher = more potent) of -0.217. On the same count and under the same terms, under TTTTCTTTTGCAACCACGCTTT stands -0.00106.

Another assay deals with C1orf115. Described as above. The conditions noted are these: shRNA.
With TCTAGTAACATCCTCTTCCTCC, the sensor-assay potency score (higher = more potent) stood at 0.254. As to TACTTCTTCAGCTTCCTCCGGT, the sensor-assay potency score (higher = more potent) amounted to 0.808. On the same count and under the same terms, under TTGCAGGCCGATGACCACGTAG stands -1.3. On the same count and under the same terms, then TTGAGGAATAAACAGCTCCTTA, with -1.12; and TGACTCTAGTAACATCCTCTTC, with -1.03; and TCTGACTCTAGTAACATCCTCT, with 0.697. The same measure, in the same setting: under TTTTCTCTTCCAAATATGCTGT stands -0.444.
